Source: PubChem (The Scripps Research Institute Molecular Screening Center)
MITF inh = inhibitors of human MITF. AID 1259374. AlphaScreen MITF homodimerization, bead proximity signal. 650,000 tested, 0.91% active. O75030. inhibition, % at 2.6 µM; in the data active means inhibition above about 50%;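 further: 0% = vehicle wells with protein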
FBW7 activator = activators of human E3 ligase FBW7. normalized activity (activation), % at 26.1 µM. Q969H0. 650,000 tested, 0.13% active. AlphaScreen FBW7–phospho-cyclin E peptide binding, activator screen. AID 1259310; in the data active means normalized activity above about 1.9%;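 further: purified mutant Fbw7 with reduced substrate affinity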
Target sequence (Q969H0 whole entry, looked up): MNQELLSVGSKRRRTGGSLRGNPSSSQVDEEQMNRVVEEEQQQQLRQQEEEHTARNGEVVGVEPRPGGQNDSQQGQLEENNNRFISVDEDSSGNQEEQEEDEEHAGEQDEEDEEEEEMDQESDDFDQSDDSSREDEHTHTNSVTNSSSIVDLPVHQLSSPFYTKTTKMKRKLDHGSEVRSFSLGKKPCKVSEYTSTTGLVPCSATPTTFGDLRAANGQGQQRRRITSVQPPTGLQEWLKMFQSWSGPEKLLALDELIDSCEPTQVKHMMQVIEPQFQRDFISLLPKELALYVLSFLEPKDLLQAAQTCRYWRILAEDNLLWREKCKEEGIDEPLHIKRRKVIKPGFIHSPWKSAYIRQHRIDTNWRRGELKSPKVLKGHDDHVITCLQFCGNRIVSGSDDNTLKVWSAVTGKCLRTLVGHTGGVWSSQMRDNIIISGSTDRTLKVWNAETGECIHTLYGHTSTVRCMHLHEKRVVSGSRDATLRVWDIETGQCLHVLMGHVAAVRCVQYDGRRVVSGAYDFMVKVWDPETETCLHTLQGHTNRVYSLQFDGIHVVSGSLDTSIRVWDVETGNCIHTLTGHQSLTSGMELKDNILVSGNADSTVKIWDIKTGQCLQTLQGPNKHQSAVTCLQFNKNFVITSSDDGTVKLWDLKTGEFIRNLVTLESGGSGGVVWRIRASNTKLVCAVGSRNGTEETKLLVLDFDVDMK
TEAD-YAP block = TEAD-YAP interaction inhibition | HEK-TIYL cells, TEAD-Gal4/YAP UAS-luciferase luminescence | inhibition, % at 9.12 µM | 640,000 tested, 1.4% active | AID 1259422; in the data active means inhibition above about 32%;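 further: 0% = median of test compound wells and 100% = reference inhibitor wells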
GPR151 activ = human GPR151 activation; Q8TDV0; PathHunter beta-arrestin GPR151 cells, luminescence; activation, % at 11.2 µM; 650,000 tested, 1% active; AID 1508602; in the data active means activation above about 4.9%;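 further: 0% = median of compound wells and 100% = cells with positive control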
Numbers without * were called inactive; ! = a repeat was not active. Most compounds without a hit are left out; they make up all but 3.5% or so of the library.

How did Cc1cc2nc(-c3ccc(NC(=O)c4ccc(Cl)c([N+](=O)[O-])c4)cc3)oc2cc1C do in these assays?
MITF inh: -3.5; FBW7 activator: 0.1; TEAD-YAP block: -34.9; GPR151 activ: -0.1

How did COc1ccc(CCn2c(SCC(=O)Nc3ccc(C)c(Cl)c3)nc3ccccc3c2=O)cc1OC do in these assays?
MITF inh: 3.0; FBW7 activator: 0.8; TEAD-YAP block: 11.5; GPR151 activ: -1.1

Results for COC(=O)COc1ccc(NC(=O)C(c2ccccc2)c2ccccc2)cc1 ?
MITF inh: 16.9; FBW7 activator: 0.5; TEAD-YAP block: -3.6; GPR151 activ: 1.1

What do the screens show for `COc1ccc(C2CC(C(F)(F)F)n3nc(C(=O)N4CCCCC4)cc3N2)cc1OC` (stereo not drawn)?
MITF inh: -5.7; FBW7 activator: 0.0; TEAD-YAP block: 38.0*; GPR151 activ: 0.2

How did CCCCOC(=O)c1ccc(NC(=O)c2c(O)c3cccc4c3n(c2=O)CCC4)cc1 do in these assays?
MITF inh: 5.7; FBW7 activator: 0.1; TEAD-YAP block: -4.9; GPR151 activ: 0.0

What do the screens show for `CN(C)c1cccc(Nc2ccnc3c(-c4ccc(O)cc4)cnn23)c1`?
MITF inh: -9.5; FBW7 activator: -0.3; TEAD-YAP block: -37.6; GPR151 activ: 0.9

What do the screens show for `CCOC(=O)C1=C(C)NC2=C(C(=O)CC(c3ccc(OC)c(OC)c3)C2)C1c1cccc([N+](=O)[O-])c1` (stereo not drawn)?
MITF inh: -0.8; FBW7 activator: 0.1; TEAD-YAP block: 4.8; GPR151 activ: -0.6

How did COc1cccc(C2C(C#N)=C(N)OC3=C2C(=O)CC(c2ccccc2)C3)c1OC (stereo not drawn) do in these assays?
MITF inh: 26.1; FBW7 activator: 0.6; TEAD-YAP block: 6.4; GPR151 activ: 0.1

How did COc1ccc(S(=O)(=O)Oc2ccc(C=C3C(=O)NC(=O)NC3=O)cc2OC)cc1 do in these assays?
MITF inh: 7.0; FBW7 activator: -0.3; TEAD-YAP block: 53.3*; GPR151 activ: 0.4

How did CCOc1ccc(NC(=O)CN2C(=O)/C(=C3\SC(N4CCOCC4)=NC3=O)c3ccccc32)cc1 do in these assays?
MITF inh: 18.6; FBW7 activator: 8.4*; TEAD-YAP block: 0.1; GPR151 activ: -0.6

What do the screens show for `c1cc(-c2ccc3nc(-c4ccncc4)[nH]c3c2)ccn1`?
MITF inh: -5.5; FBW7 activator: -0.4; TEAD-YAP block: -43.3; GPR151 activ: 0.4

Results for Cc1ccc(/C=C2\CC/C(=C\c3ccc(C)o3)C2=O)o1 ?
MITF inh: 58.4*; FBW7 activator: -0.2; TEAD-YAP block: 8.7; GPR151 activ: -1.1

How did CCOc1ccc(-c2nc(CSCC(=O)NCCN3CCCC3)c(C)o2)cc1 do in these assays?
MITF inh: -4.1; FBW7 activator: -0.2; TEAD-YAP block: 33.6*; GPR151 activ: 0.8

Results for COc1ccccc1N1CCN(c2ncc(C(=O)N3CCCC3)c3ccccc23)CC1 ?
MITF inh: 2.5; FBW7 activator: -0.1; TEAD-YAP block: 5.8; GPR151 activ: 0.5

Results for Cc1n[nH]c(=O)nc1N/N=C/c1ccc(O)cc1O ?
MITF inh: 96.8*; FBW7 activator: -0.8; TEAD-YAP block: 42.3*; GPR151 activ: -5.7

What do the screens show for `CC(=O)Nc1ccc(C(=O)NNC(=O)c2cccc(Br)c2)cc1`?
MITF inh: -3.4; FBW7 activator: -0.1; TEAD-YAP block: -1.7; GPR151 activ: 0.2

What do the screens show for `FC(F)(F)c1ccc(Cn2cnc3c(NCCOc4ccccc4)nc(-c4ccc(N5CCOCC5)nc4)nc32)cc1`?
MITF inh: 20.1; FBW7 activator: 2.0*; TEAD-YAP block: 8.0; GPR151 activ: 0.1

Results for O=C1C=CC2=C3c4cc(O)c(O)cc4C[C@@]3(O)COC2=C1 ?
MITF inh: 88.1*; FBW7 activator: -0.3; TEAD-YAP block: 5.1; GPR151 activ: -0.9

What do the screens show for `CC1CCCCN1Cc1c(C#N)c2ccccc2n1C` (stereo not drawn)?
MITF inh: -13.5; FBW7 activator: -0.3; TEAD-YAP block: -1.1; GPR151 activ: 2.5

What do the screens show for `COc1cc(C2C3=C(COC3=O)Nc3ccc4ccccc4c32)ccc1O` (stereo not drawn)?
MITF inh: -28.5; FBW7 activator: -0.2; TEAD-YAP block: 55.5*; GPR151 activ: 2.5

Results for CC(=O)Nc1ccc(Nc2nc(N3CCN(c4ccccn4)CC3)nc3c2ncn3-c2ccccc2)cc1 ?
MITF inh: 3.9; FBW7 activator: -0.2; TEAD-YAP block: 22.3; GPR151 activ: 3.7

How did O=C(Nc1ccc(Cl)cn1)c1ccc(C2CCCCC2)cc1 do in these assays?
MITF inh: 17.9; FBW7 activator: 0.2; TEAD-YAP block: 40.2*; GPR151 activ: -0.7

Results for C[C@]12C=CC(=O)C=C1CCC1C2[C@@H](O)C[C@@]2(C)C1CC[C@]2(O)C(=O)COC(=O)CCC(=O)O (stereo partly drawn) ?
MITF inh: 1.9; FBW7 activator: 8.0*; TEAD-YAP block: -7.3; GPR151 activ: 0.6

What do the screens show for `COc1ccc(C(=O)Cn2c(=N)n(C)c3ccccc32)cc1`?
MITF inh: -5.3; FBW7 activator: 0.3; TEAD-YAP block: -79.0; GPR151 activ: -0.1

What do the screens show for `CCOc1ccc(Br)cc1C(=O)N/N=C/c1ccc(C)o1`?
MITF inh: -7.6; FBW7 activator: 0.0; TEAD-YAP block: 36.2*; GPR151 activ: -0.1

How did CC(=O)Nc1n[nH]c2nc(C)cc(C)c12 do in these assays?
MITF inh: -0.5; FBW7 activator: 0.0; TEAD-YAP block: 3.5; GPR151 activ: -0.3

What do the screens show for `Cc1ccc(C)c(S(=O)(=O)Oc2ccccc2C(=O)OCC(=O)Nc2cc(C)on2)c1`?
MITF inh: 1.7; FBW7 activator: 0.0; TEAD-YAP block: 38.7*; GPR151 activ: -0.4

How did Cc1ccc(Cl)cc1N1CCN(C(=O)c2coc(=O)c3ccccc23)CC1 do in these assays?
MITF inh: -10.3; FBW7 activator: -0.1; TEAD-YAP block: 61.2*; GPR151 activ: 0.7

How did O=C1OC(c2cccc(Cl)c2)=N/C1=C\c1ccccc1 do in these assays?
MITF inh: -8.8; FBW7 activator: -0.1; TEAD-YAP block: 73.2*; GPR151 activ: -8.0

What do the screens show for `COc1ccccc1N1CCN(C(=O)CSc2nc(N)cc(=O)[nH]2)CC1`?
MITF inh: 11.9; FBW7 activator: 0.5; TEAD-YAP block: 13.3; GPR151 activ: -1.0

What do the screens show for `Cc1ccc2oc(-c3ccc(C(=O)Nc4ccc(NC(=O)C(C)(C)C)cc4)cc3)nc2c1`?
MITF inh: -2.4; FBW7 activator: -0.1; TEAD-YAP block: -38.6; GPR151 activ: 1.9

How did c1ccc(CNc2ccc3ncc(-c4ccc5c(c4)OCO5)n3n2)nc1 do in these assays?
MITF inh: 6.5; FBW7 activator: 0.1; TEAD-YAP block: 58.2*; GPR151 activ: 0.6

Results for COc1ccc2c(c1)CC(c1nc3ccc(-c4cn[nH]c4)cc3[nH]1)NC2 (stereo not drawn) ?
MITF inh: 25.5; FBW7 activator: 0.0; TEAD-YAP block: 25.2; GPR151 activ: 0.4

Results for Cc1ccc(-n2cc3c(c(C#N)c2=N)CC(C)(C)CC3=O)cc1C ?
MITF inh: 13.7; FBW7 activator: 0.2; TEAD-YAP block: -9.0; GPR151 activ: 3.7

Results for O=C(NC1CCN(Cc2ccccc2)CC1)c1cnc(NC2CCN(Cc3ccccc3)CC2)s1 ?
MITF inh: 13.6; FBW7 activator: 0.1; TEAD-YAP block: 0.6; GPR151 activ: -2.2
